Values without a mark were called inactive. Active and inactive are the calls of the source.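 Rule for the calls: active = blocks over 60% of fluorescent estradiol binding at 10 µM; inactive = the rest.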

For the experiment, the target named is G-protein coupled estrogen receptor 1 (Homo sapiens) (UniProt Q99527). The experiment is described as follows: GPR30 competitive binders vs fluorescent estrogen, primary screen, cell-based, Cos7 GPR30-GFP, flow cytometry, 10 µM (AID 1212). The settings on record: fluorescent estrogen competition, at 10 µM; active compounds read high. (In flow cytometry, cells or beads pass a laser one at a time.)
On to `O=C1CC(c2ccncc2)c2cc3c(cc2N1)OCCO3` (stereo not drawn), for which the inhibition (in general, the percentage by which the read-out fell short of the control) was 1%.
Take `CCCOc1cc(OCCC)c2c3c(c(=O)oc2c1)CCCC3`: the outcome was inactive.
On to `CC(C)COc1ccc2c(c1)c1c3n2CCNC3CCC1` (stereo not drawn), for which the result was inactive.
As for `COc1cc([N+](=O)[O-])cc2c1N[C@@H](c1ccc(C(=O)O)cc1)[C@H]1CC=C[C@@H]21`, the inhibition was 91% (active).
Still for that read-out and setting: as for `CC(=O)c1ccc2c(c1)C1C=CCC1C(c1cccc([N+](=O)[O-])c1)N2` (stereo not drawn), the figure is 64% (active).
Take `CCCCc1cc(=O)oc2c(C)c(O)ccc12`: the result was inactive.
For `Cc1nc2ccccc2n1-c1cc(C(C)(C)C)c(O)c(C(C)(C)C)c1`, the compound was called inactive.
Regarding `COc1cc([N+](=O)[O-])cc2c1NC(c1ccccc1)C1CC=CC21` (stereo not drawn), the inhibition was 34%.
With `CC(C)CN(Cc1c(O)ccc2c3c(c(=O)oc12)CCC3)CC(C)C`, the inhibition was 3%.
`CCCCCCc1cc2c3c(c(=O)oc2cc1OCC(N)=O)CCC3`: the compound was called inactive.
On to `CCOc1cc2c(c([N+](=O)[O-])c1)NC(c1ccccc1)C1CC=CC21` (stereo not drawn), for which the inhibition was 38%.
Take `O=c1oc2c(CN3CCCC3)c(O)ccc2c2c1CCC2`: the compound was classed as inactive.
As to `CC1=CC(C)C2(CO)COC(c3ccccc3O)C1C2C` (stereo not drawn), the outcome was inactive.
On to `COc1cc2c(cc1OC)CC(C)(C)N(Cc1ccco1)C2`, for which the inhibition was 5%.
Same read-out and setting: as for `Cc1c(Cc2ccccc2)c(=O)n2c([nH]c3ccccc32)c1C#N`, the figure is 8%.
Consider `COc1ccc2c(c1)c1c3n2CCNC3CCC1` (stereo not drawn), for which the outcome was inactive.
Turning to `CCOC(=O)c1ccc2c(c1)C1C=CCC1C(c1cccc([N+](=O)[O-])c1)N2` (stereo not drawn), the inhibition was 48%.
For `Cc1cc(C(C)CO)cc(C(C)(C)C)c1O` (stereo not drawn), the compound was classed as inactive.

For the origin of these results see PubChem BioAssay AID1212 (NMMLSC, 2008).
